# Data reported in the supplement of paper PMC3545927.
# This is one part of the list. How many sequences the whole screen found active is unknown.
# Target: furin, P09958
# Experiment: furin cleavage Z-score vs untreated control; higher = more cleavage, active = 3.5 or more, inactive = 1 or less, 8 variable residues between constant flanks
# Summary of the method: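 Abundance of DNA freed from bead-bound 8-mer peptide–cDNA fusions by purified furin was measured as sequencing read counts after PCR adapter tagging. Cutting ran 7.5, 15 or 30 min in 0.01 ml of 50 mM HEPES pH 7.5 with CaCl2 and NaCl at 1:10 enzyme:substrate. The cleavage Z-score expresses these log counts against furin-free reactions after lowess adjustment and median absolute deviation scaling.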
# Sequence of furin, P09958 (P09958 whole entry): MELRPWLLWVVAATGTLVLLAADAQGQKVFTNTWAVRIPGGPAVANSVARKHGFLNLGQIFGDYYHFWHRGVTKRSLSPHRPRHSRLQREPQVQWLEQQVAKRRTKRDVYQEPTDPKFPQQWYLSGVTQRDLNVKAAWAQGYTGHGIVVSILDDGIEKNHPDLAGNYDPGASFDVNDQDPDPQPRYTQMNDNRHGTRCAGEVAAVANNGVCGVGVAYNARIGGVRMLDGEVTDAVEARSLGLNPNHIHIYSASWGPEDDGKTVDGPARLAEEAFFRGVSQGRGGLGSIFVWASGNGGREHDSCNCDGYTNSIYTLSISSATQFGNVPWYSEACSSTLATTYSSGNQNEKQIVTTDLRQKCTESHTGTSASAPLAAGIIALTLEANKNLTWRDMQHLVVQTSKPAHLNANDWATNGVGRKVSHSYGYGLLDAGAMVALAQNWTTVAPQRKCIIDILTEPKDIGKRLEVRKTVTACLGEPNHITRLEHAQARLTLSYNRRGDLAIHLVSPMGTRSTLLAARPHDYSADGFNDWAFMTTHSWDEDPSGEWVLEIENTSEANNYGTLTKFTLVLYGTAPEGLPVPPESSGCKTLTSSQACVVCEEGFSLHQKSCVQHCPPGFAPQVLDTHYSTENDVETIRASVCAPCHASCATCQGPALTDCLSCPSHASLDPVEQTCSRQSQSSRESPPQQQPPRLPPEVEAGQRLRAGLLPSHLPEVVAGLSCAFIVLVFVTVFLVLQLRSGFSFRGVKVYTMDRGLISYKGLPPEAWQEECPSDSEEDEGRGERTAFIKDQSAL
Sequence,furin cleavage Z-score (7.5 min),furin cleavage Z-score (15 min),furin cleavage Z-score (30 min)
CACHLRRFRSAGNASASA [FS-581],-0.297 (inactive),-0.28 (inactive),0.354 (inactive)
CARGGRDAVIAGNASASA [HC594],0.336 (inactive),0.26 (inactive),0.331 (inactive)
CAQMHRKFRSAGNASASA [FS-703],6.07 (active),8.69 (active),6.07 (active)
CAFLWRSFRSAGNASASA [FS-327],-0.934 (inactive),-0.656 (inactive),-0.629 (inactive)
CARGGRIFRSAGNASASA [FS-1397],7.37 (active),8.25 (active),7.16 (active)
CATNHRIFRSAGNASASA [FS-384],1.71,2.99,5.79 (active)
CAVVCCSMTYAGNASASA [HC2078],-0.433 (inactive),0.0813 (inactive),-0.381 (inactive)
CARNRRALRDAGNASASA [FS-3010],7.62 (active),8.24 (active),7.01 (active)
CARNRRGAITAGNASASA [FS-1912],5.06 (active),6.46 (active),7.54 (active)
CARNRRLVSDAGNASASA [FS-3012],0.716 (inactive),3.37,2.68
CARNRRHVTEAGNASASA [FS-3011],12.2 (active),12.5 (active),9.58 (active)
CACFDSTVTEAGNASASA [HC1482],0.967 (inactive),-0.854 (inactive),-1.23 (inactive)
CAREDRGAYTAGNASASA [FS-2909],-0.191 (inactive),0.288 (inactive),-1.31 (inactive)
CARNRRHHRDAGNASASA [FS-709],8.79 (active),10.1 (active),7.04 (active)
CARCDRDNTEAGNASASA [FS-2896],-0.96 (inactive),-0.486 (inactive),-1.77 (inactive)
CAFSYDTRCFAGNASASA [HC1479],-0.0881 (inactive),-0.998 (inactive),0.0108 (inactive)
CALDVVCCSMAGNASASA [HC2105],-0.768 (inactive),-1.48 (inactive),-0.867 (inactive)
CARNRRSILDAGNASASA [FS-2733],6.77 (active),9.44 (active),8.76 (active)
CAVGRVVLSGAGNASASA [HC1002],-0.201 (inactive),2.15,-1.8 (inactive)
CARNRRTHEFAGNASASA [FS-2048],-0.109 (inactive),-0.137 (inactive),0.595 (inactive)
CARNRRVAEAAGNASASA [FS-2049],2.16,3.37,3.98 (active)
CARNRRSLSGAGNASASA [FS-2577],5.26 (active),5.66 (active),6.3 (active)
CARNRRHPRSAGNASASA [FS-560],11.3 (active),13.7 (active),8.58 (active)
CARIPQAILDAGNASASA [HC330],-0.397 (inactive),0.0404 (inactive),0.351 (inactive)
CALMPQLPGIAGNASASA [HC1160],1.4,1.95,0.83 (inactive)
CAPDYNPPLVAGNASASA [HC1306],0.58 (inactive),-1.42 (inactive),-0.164 (inactive)
CADAEVVTSTAGNASASA [HC2283],-0.438 (inactive),0.612 (inactive),0.657 (inactive)
CAGNPAIASLAGNASASA [HC1052],-0.886 (inactive),-0.0897 (inactive),-0.877 (inactive)
